Test results: PubChem BioAssay AID588590 (National Center for Advancing Translational Sciences (NCATS), 2011)
Where “and” joins values, the source holds several entries; their conditions need not be identical. Equal entries are not always repeated. Hit rate of the full screen: of about 390,000 compounds, about 4,000 (1%) were called active. Where a call stands in place of a potency, no number is given. About 7% were inconclusive and are not listed. Calls come from the whole dose curve; as a rule, active = well fitted inhibition curve with a large enough effect; inconclusive = small, poorly fitted or top-dose-only effect, or another doubt; inactive = no such curve, though single readings can be large or run the other way. Only a selection was taken, and actives are over-represented in it overall. Some compounds were tested as several samples or in several runs, with calls that do not always agree.

Biological target: DNA polymerase iota (Homo sapiens) (UniProt Q9UNA4)
Sequence (Q9UNA4 whole entry, looked up): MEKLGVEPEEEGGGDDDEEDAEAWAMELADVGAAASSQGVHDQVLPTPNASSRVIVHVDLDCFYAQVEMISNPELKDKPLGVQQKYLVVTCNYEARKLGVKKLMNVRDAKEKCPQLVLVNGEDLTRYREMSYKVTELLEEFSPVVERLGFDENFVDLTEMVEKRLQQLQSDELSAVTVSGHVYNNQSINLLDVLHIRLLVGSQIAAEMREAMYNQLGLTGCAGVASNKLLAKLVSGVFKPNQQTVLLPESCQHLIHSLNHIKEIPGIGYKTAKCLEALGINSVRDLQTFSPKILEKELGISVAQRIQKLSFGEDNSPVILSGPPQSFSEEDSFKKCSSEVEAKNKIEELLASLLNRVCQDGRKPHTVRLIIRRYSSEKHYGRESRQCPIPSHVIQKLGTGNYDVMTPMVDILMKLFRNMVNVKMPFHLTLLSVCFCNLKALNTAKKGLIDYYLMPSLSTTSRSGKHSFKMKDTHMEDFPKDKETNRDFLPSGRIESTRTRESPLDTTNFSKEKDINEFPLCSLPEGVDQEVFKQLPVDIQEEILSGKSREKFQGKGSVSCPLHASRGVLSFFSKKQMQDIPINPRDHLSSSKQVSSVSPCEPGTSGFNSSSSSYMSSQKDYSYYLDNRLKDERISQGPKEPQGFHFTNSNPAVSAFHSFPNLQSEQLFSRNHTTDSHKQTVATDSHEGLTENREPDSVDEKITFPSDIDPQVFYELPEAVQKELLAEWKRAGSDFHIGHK
Test: qHTS for Inhibitors of Polymerase Iota
Settings: Pol iota fluorescent replication assay, 10 min; series mostly up to 115 µM
Outline: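 Pol iota at 10 nM preincubated 15 min with compounds at room temperature; reaction started with fluorescent substrate, 50 nM final. Fluorescence read kinetically at 0 and 10 min; buffer-only wells as negative control.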
Potency is the fitted concentration of half-maximal effect.

SMILES | Potency
COc1ccc(OCC(=O)Nc2cccc(C(=O)OCc3cc(=O)n4nc(C)sc4n3)c2)cc1 | 89.1 µM (active)
Cc1cc(/C=N/Nc2ccc([N+](=O)[O-])cn2)c(C)n1-c1cccc(C(=O)O)c1 | 28.2 µM (active)
Cc1ccc(NC(=O)c2nc(S(=O)(=O)Cc3cccc(C)c3)ncc2Cl)cc1 | inactive
COc1ccc(N2CCN(C(=O)CNC(=O)c3ccc(C(C)(C)C)cc3)CC2)cc1 | inactive
COc1ccccc1CNc1nccn(-c2ccc(F)cc2)c1=O | inactive
CCOc1cc(C(=O)O)ccc1OCCOc1ccccc1 | inactive
Cc1ccc(/C=N/NC(=O)c2cc3ccccc3cc2O)o1 | 50.1 µM (active)
O=C(COc1ccccc1)Nc1ccc(C(=O)N2CCCC2)cc1 | 89.1 µM (active)
Cc1cccc(NC(=O)CSc2nnc(CNC(=O)c3cccc(C)c3)n2-c2ccccc2)c1 | inactive
CCc1nnc(NC(=O)CCC(=O)NCc2ccccc2OC)s1 | inactive
CS(=O)(=O)c1ccc2c(c1)SC1=NC(=O)/C(=C/c3ccco3)C(=N)N12 | 14.1 µM (active)
OC(CBr)CN1CCCCC1 (configuration not stated) | inactive
CC/C=C/C(=O)N1CC2(CC(c3cccc(NC(=O)CC)c3)=NO2)C[C@H]1C(N)=O (some centres not stated) | inactive
O=C(Nc1ccccc1Cl)N1CCC(CN2CCCCC2)CC1 | inactive
C=Cc1ccc(Cn2c(C(=O)OC)cc3sc(C)cc32)cc1 | inactive
COc1ccc(NC(=O)CSc2nc(NS(=O)(=O)c3ccc(C)cc3)cc(=O)[nH]2)cc1 | inactive
O=C(Nc1c(-c2ccc(F)cc2)nc2ccccn12)c1cccc(F)c1 | inactive
Cn1c(SCC(=O)N2CCCc3ccccc32)ncc(C(=O)Nc2ccc(F)cc2)c1=O | inactive
C/C(=N\Nc1ccc(S(N)(=O)=O)cc1[N+](=O)[O-])c1cccs1 | 25.1 µM (active)
CCN(CCCNC(=O)c1cc2cc3cc(OC)ccc3nc2s1)c1ccccc1 | inactive
Cc1ccc(-c2nnc(Nc3ccc(C(=O)N(C)C)cc3)c3ccccc23)cc1S(N)(=O)=O | inactive
COc1cccc(CNC(=O)c2ccc3c(Cl)c4c(nc3c2)CCCC4)c1 | 89.1 µM (active)
CCc1ccc(NC(=O)Cn2nnc(C(=O)NCc3ccc4c(c3)OCO4)c2N)cc1 | inactive

SMILES | Potency
CCOc1ccccc1NC(=O)CCn1cnnn1 | inactive
CCOC(=O)c1c(C)[nH]c2c1-c1ccccc1C(=O)C2=O | 1.41 µM (active)
CCc1nn(CC(=O)Nc2cccc(C)c2C)c(=O)c2cc3sccc3n12 | inactive
CCc1cccc(C)c1NS(=O)(=O)c1ccc(-c2cc(C)no2)s1 | inactive
CC(C)(C)n1ncc2c(=O)n(Cc3c(Cl)cccc3Br)cnc21 | inactive
COC(=O)c1ccc(NC(=O)CCc2c(C)nn(-c3ccc(N4CCCC4)nn3)c2C)cc1 | inactive
CN(Cc1ccco1)S(=O)(=O)c1nnc(NC(=O)c2ccccc2)s1 | inactive and 44.7 µM (active)
CN(C)c1ccc(/C=C/c2c3ccccc3nc3ccccc23)cc1 | inactive
OC(CBr)C[n+]1cccc2cc(Br)ccc21 (configuration not stated) | inactive
O=[N+]([O-])c1ccc(COc2ccccc2CN2CCOCC2)cc1 | inactive
Cc1ccc(OCCSc2nc(C)c(Cc3ccccc3)c(=O)[nH]2)cc1 | inactive
Cc1ccccc1OCc1nc2c3cnn(-c4ccccc4F)c3ncn2n1 | inactive
CC(=O)c1cc(C#N)c(SCC(=O)Nc2nccs2)nc1C | inactive
CC(C)c1ccc(NS(=O)(=O)c2ccc3[nH]cc(C(=O)NC4CCCC4)c(=O)c3c2)cc1 | 79.4 µM (active)
Cc1ccc2c(=O)c(C(=O)c3cccc(Cl)c3)cn(CC(=O)NCc3ccccc3)c2n1 | inactive
O=C(N/N=C/C=C/c1ccco1)c1cccs1 | 22.4 µM (active)
COc1ccc(C2(Nc3cccc(F)c3)C(=O)c3ccccc3C2=O)cc1 | inactive
Cc1ccc(Cn2cnc3c(cnn3C(C)(C)C)c2=O)c(F)c1 | inactive
CO/N=C(\C(=O)N[C@@H]1C(=O)N2C(C(=O)O)=C(COC(C)=O)CS[C@H]12)c1csc(N)n1 (stereo in doubt) | 20 µM (active) and 17.8 µM (active) and 11.2 µM (active)
Cc1cccc(Cc2c(C)nc3nc(SCc4ccccc4Cl)nn3c2C)c1 | inactive
Cc1ccc(C(=O)NNc2ncnc3ccccc23)cc1 | inactive
COc1c(O)cc2oc(-c3ccc(O)c(O)c3)cc(=O)c2c1O | 7.94 µM (active)
O=C(CN1C(=O)c2cccc3cccc(c23)C1=O)N1CCCCC1 | inactive

SMILES | Potency
NC(=O)Nc1ccc(/C=C/c2ccnc3ccccc23)cc1 | inactive
COc1cccc(N2CC(NC(=O)/C=C\c3ccccc3)CC2=O)c1 (configuration not stated) | inactive
COc1cccc2c1cc1c(=O)n(CC(=O)N3CCN(c4cccc(Cl)c4)CC3)nc(C)n12 | inactive
CC(=O)c1ccc(S(=O)(=O)N2CCN(c3nc4c(C)c(C)ccc4cc3C#N)CC2)cc1 | inactive
CN(C)c1ccc(/C=C/c2sc3ccccc3[n+]2CCCCBr)cc1 | inactive
O=C(CCSCc1ccccc1F)N1CCN(c2ccc(Cl)cc2)CC1 | inactive
O=C(O)CCCCCCCCc1cn(CN2C(=O)c3ccccc3C2=O)nn1 | inactive
COc1ccccc1-c1noc(CSc2nnc(-c3ccccc3)n2-c2ccc(C)c(C)c2)n1 | inactive
COc1ccc(CNC(=O)COC(=O)c2ccc(C)c(S(=O)(=O)N3CCOCC3)c2)cc1OC | inactive
COc1ccc(CCNC(=O)Cn2c(=O)cc(C(F)(F)F)c3c(C)nn(C)c32)c(OC)c1 | inactive
Cc1ccc(N2C(=O)S/C(=C/c3cn(C)c4ccccc34)C2=O)cc1 | inactive
Cc1c(NC(=O)Nc2ccc(F)c(Cl)c2)c(=O)n(-c2ccccc2)n1C | inactive
CCCN1CCN(C(=O)Cn2ncc3ccccc32)CC1 | 39.8 µM (active)
CN(Cc1ccccc1)C(=O)c1cc2c(=O)n(C)c3ccccc3c2s1 | inactive
COc1cccc(C(=O)NC2=NC(c3ccc(N(C)C)cc3)CC(=O)N2)c1 (configuration not stated) | inactive
Cc1cccc(NC(=O)CSc2nc(-c3ccco3)cc(C(F)(F)F)n2)c1C | inactive
O=C(NCC(=O)N1CCN(c2ccccc2O)CC1)c1ccc2ccccc2c1 | 89.1 µM (active)
COc1ccc(Cl)cc1C(=O)NNC(=S)NC(=O)/C=C/c1ccco1 | inactive
COc1ccccc1N1CCN(c2ncnc3onc(-c4cccc(Cl)c4)c23)CC1 | inactive
Cc1ccc(CN(C(=O)COc2ccc(Cl)cc2C)C2CCS(=O)(=O)C2)o1 (configuration not stated) | inactive
O=C1/C(=C/c2coc3ccc(O)cc3c2=O)SC(=S)N1c1ccccc1 | inactive
CN1CCN(C(CNC(=O)c2ccccc2F)c2ccc3c(c2)OCO3)CC1 (configuration not stated) | inactive
CCC(C)Cn1c(O)cc2nn(-c3nc4ccccc4s3)c(=O)c-2c1C (configuration not stated) | 12.6 µM (active)

SMILES | Potency
COc1ccc2c(c1)C=C(C(=O)NCc1cc(Br)ccc1OC)CO2 | inactive
O=C(c1[nH]ncc1-c1ccc(Cl)cc1)C1CO1 (configuration not stated) | 56.2 µM (active)
COc1ccc(CCNC(=O)c2c3c(nc4ccccc24)C(=O)N(C2CCCCC2)C3)cc1OC | inactive
COc1ccc(OC)c(NC(=O)/C=C/c2ccc(C)o2)c1 | inactive
Cc1c(C)n(Cc2ccc(Cl)cc2)c2ccc(C(=O)N3CCN(c4ccccc4F)CC3)cc12 | inactive
COc1ccc(CCN2C(=O)c3oc4cc(C)cc(C)c4c(=O)c3C2c2ccccc2F)cc1OC (configuration not stated) | inactive
CN(c1ccc(O)cc1)c1nc(-c2cccnc2)cs1 | inactive
Cc1ccc(N(CC(=O)NCC(C)c2ccccc2)S(=O)(=O)N(C)C)cc1 (configuration not stated) | inactive
Cc1nn2c(=O)cc(COC(=O)c3ccccc3NC(=O)COc3ccccc3C)nc2s1 | inactive
COC(=O)C1=C(C)NC(=O)/C1=C/c1ccc(CNS(=O)(=O)c2ccc(C)cc2)o1 | inactive
O=C1CCCc2cc(S(=O)(=O)N3CCCC(C(=O)NCc4ccccc4)C3)ccc2N1 (configuration not stated) | inactive
COc1ccccc1-n1c(-c2cc(-c3ccco3)[nH]n2)n[nH]c1=S | 8.91 µM (active)
Cc1cccc(CN2Cc3cccc4c3[C@H](C=CC4)CC2=S)c1 | inactive
CC(=O)Nc1ccc(NC(=O)C2CCCN(S(=O)(=O)c3ccc4c(c3)CCCC(=O)N4)C2)cc1 (configuration not stated) | inactive
CS(=O)(=O)c1ccc(Cl)c(NC(=O)COC(=O)c2ncc(Cl)c(Cl)c2Cl)c1 | inactive
S=c1[nH]c(=S)c2n[nH]nc2[nH]1 | inactive
O=C(Nc1ccc2oc(-c3ccc(O)c(Br)c3)nc2c1)c1cc2ccccc2o1 | inactive
CCCOc1ccc(Cn2c(O)cc(=O)[nH]c2=O)cc1 | 22.4 µM (active)
CCSc1nnc2c(n1)OC(c1ccc(OCC(=O)O)cc1)Nc1ccccc1-2 (configuration not stated) | inactive
O=C(OCc1cc(=O)n2nc(C3CC3)sc2n1)c1ccccc1Cl | inactive
Cc1cccc(CCNC(=O)c2ccc3c(c2)nc2n3CCC(C)C2)c1 (configuration not stated) | inactive
CCc1ccc(-c2cc(C(=O)NN3CCN(C)CC3)c3ccccc3n2)cc1 | inactive
COc1ccc(CCNC(=O)COC(=O)c2cnc(Cl)c(Cl)c2)cc1 | inactive
